Max response, negative = inhibition and Potency data for 43 molecules are collected here from PubChem BioAssay AID720504 (National Center for Advancing Translational Sciences (NCATS), 2013).

Molecules are shown by their SMILES. Hit rate of the full screen: of about 360,000 compounds, about 10,000 (2.8%) were called active. Not shown: some 4% with an inconclusive outcome. This is one part of a sample in which actives are shown more often than they occur. Unmarked numbers belong to inactive results. Calls come from the whole dose curve; as a rule, active = well fitted inhibition curve with a large enough effect; inconclusive = small, poorly fitted or top-dose-only effect; inactive = flat fitted curve, though single readings scatter.
% is set by controls: 0 for no effect and ±100 for the full control effect; potency is the fitted concentration of half-maximal effect.

Serine/threonine-protein kinase PLK1 (Homo sapiens), sequence (P53350 whole entry, looked up, the tested form may be a part): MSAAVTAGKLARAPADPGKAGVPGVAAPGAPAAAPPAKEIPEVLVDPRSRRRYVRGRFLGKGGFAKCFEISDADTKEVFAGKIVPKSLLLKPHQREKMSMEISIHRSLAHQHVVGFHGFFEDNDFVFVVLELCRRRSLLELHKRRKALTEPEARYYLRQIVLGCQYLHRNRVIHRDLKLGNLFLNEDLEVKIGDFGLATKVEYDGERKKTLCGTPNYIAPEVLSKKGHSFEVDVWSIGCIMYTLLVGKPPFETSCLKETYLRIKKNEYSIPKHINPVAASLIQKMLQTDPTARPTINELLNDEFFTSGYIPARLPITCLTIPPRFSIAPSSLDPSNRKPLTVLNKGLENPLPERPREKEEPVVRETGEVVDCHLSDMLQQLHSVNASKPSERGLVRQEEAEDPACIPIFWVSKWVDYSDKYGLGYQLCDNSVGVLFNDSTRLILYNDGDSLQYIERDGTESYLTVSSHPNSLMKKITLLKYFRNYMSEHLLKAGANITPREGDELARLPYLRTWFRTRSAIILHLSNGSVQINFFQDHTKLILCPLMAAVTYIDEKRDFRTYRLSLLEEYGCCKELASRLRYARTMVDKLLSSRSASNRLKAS

The assay has as its target Serine/threonine-protein kinase PLK1 (Homo sapiens) (UniProt P53350). In words: qHTS for Inhibitors of PLK1-PDB (polo-like kinase 1 - polo-box domain): Primary Screen. For Max response, negative = inhibition: series mostly up to about 57 µM. Note: nearly all actives have a fitted effect of over 65% in size. Particulars: Plk1 PBD binding of FITC phosphopeptide, fluorescence polarization. The text has this: The polo-like kinase 1 (Plk1) is a member of a conserved subfamily of serine / threonine protein kinases that plays a pivotal roles in cell proliferation. It has a C-terminal non-catalytic region called the polo-box domain (PBD) that plays a crucial role in the subcellular localization of the Plk1. […] Furthermore, depletion of the overexpressed Plk1 by RNAi efficiently induces apoptotic cell death in cancer and reduces tumor growth in mouse xenograft models. Thus, targeting Plk1 is an appealing strategy for anti-cancer therapy. Therefore, this project aimed to screen the Molecular Libraries Small Molecule Repository (MLSMR) using a novel approach to find inhibitors that target the Plk1 PBD instead of the conventional N-terminal catalytic domain. This project employed a fluorescence polarization (FP) assay using a FITC-conjugated phospho-9-mer (p-9-mer) peptide and purified human Plk1 PBD protein. The identified small molecule inhibitors of Plk1 PBD can then further be developed into useful tools for biomedical and clinical research that complements or replaces current relevant disease therapy. NIH Chemical Genomics Center [NCGC] NIH Molecular Libraries Probe Centers Network [MLPCN] MLPCN Grant: MH100728 Assay Submitter (PI): Kyung Lee, NCI
Four microliter of 25 nM FITC-p-9-mer + 60 nM Plk1 PBD in buffer solution (final concentrations 25 nM and 60 nM respectively) or 4 uL of 25 nM FITC-p-9-mer (final concentration 25 nM) in buffer will be dispensed into a 1,536 Greiner medium-binding black solid plate. Small molecules at final concentrations of 18 nM to 57 uM and positive control phospho-9-mer (sequence: Ac-PPLHSpTAI-NH2) at final concentrations 26 nM to 57 uM and phospho-13-mer (sequence: Ac-[…]pTAI-NH2) at final concentrations of 1 nM to 2.3 uM will be pin-transferred (23 nL) to the plate via a Kalypsys pin-tool robotics equipped with a 1,536-pin array. The reaction plate will be centrifuged for 1 min at 1000 rpm and incubated at room temperature for 10 min. The FITC fluorescence signals will be read using the PerkinElmer ViewLux plate reader at 480 / 20 nm excitation and 540 / 20 nm S and P polarization emission wavelengths. Reagent bottles will be kept submerged into 4 °C recirculating chiller bath and all liquid lines will be covered with aluminum foil to minimize degradation. Library plates will be screened starting from the lowest to the highest concentrations to minimize compound carryover. Vehicle only plates, with DMSO being pin-transferred instead of compound solutions, will be included regularly throughout the screen to record any systematic shifts in assay signal.
(In qHTS, concentration-response curves come from the screen itself.)
As for `CCCNC(=O)c1cc(C2CCCCN2C(=O)OC)on1` (stereo not drawn), the max response, negative = inhibition was -6.79%. Same read-out and setting: the value for `CCOC(=O)c1cc(C)nc(S(C)(=O)=O)c1C#N` was -3.21%; that for `COC(=O)c1cccc(N2C(=O)C3C4C=CC(CC4)C3C2=O)c1` (stereo not drawn) was -4.67%. Still for that read-out and setting: the value for `CC1Cc2[nH][nH]c(=O)c2C(C2CC2)O1` (stereo not drawn) was -23.1%.

As to `O=C(NCc1ccc(F)cc1)c1cc(C2CCCCN2C(=O)c2cccs2)on1` (stereo not drawn), the max response, negative = inhibition is -1.47%. On the same count and under the same terms, the value for `CCOc1ccc(N2C(=O)CSC2=NC#N)cc1` was -14.5%.

`O=C(Cc1ccc2c(c1)CCCC2)Nc1ccccc1Cl`: the Potency is 16.8 µM (active).

On to `COc1cc(C=C(OC(C)=O)c2ccc3c(c2)OCO3)cc(OC)c1OC`, for which the max response, negative = inhibition is -7.84%.

As for `CC1(C(=O)Nc2cccc(Oc3ccccc3)c2)CCN1Cc1ccccc1Cl` (stereo not drawn), the max response, negative = inhibition was -5.84%. Same read-out and setting: the same measure for `COc1ccccc1-c1cc2nc(NCc3cccc(Cl)c3)ccn2n1`: -9.83%; for `O=C(OCc1ccccc1)N1CCC2CC1c1ccc(-c3ccc4c(c3)OCO4)cc12` (stereo not drawn): 2.15%. Consider `CC(=O)/C(=N\Nc1ccc(Cl)cc1Cl)Sc1cccc2cccnc12`, for which the Potency was 4.23 µM (active). Take `CCOc1cc(/C=N/NC(=O)c2ccncc2)cc(Br)c1O`: the max response, negative = inhibition is -2.72%. On the same count and under the same terms, the value for `CSc1ccccc1C(=O)NCc1ccccc1` was -11.2%; that for `Cc1ccc(C(=O)NCCc2nnc(SCC(=O)Nc3cccc(C(=O)O)c3)n2C)cc1` was 1.64%. In the case of `CCCCc1c(-c2ccc(Br)cc2)ncn1CCc1ccccc1OC`, the max response, negative = inhibition was 3.4%. In the case of `COc1ccc(C(=O)N2CCCN(C)CC2)c(OC)c1`, the max response, negative = inhibition is 1.15%. `COC(=O)c1sc(N2CCN(Cc3ccccc3)CC2)nc1N`: the max response, negative = inhibition was -4.47%. As for `CCn1c(=S)[nH]c2cc(S(=O)(=O)N3CCOCC3)ccc21`, the Potency was 29.9 µM (active).

With `C=CCn1cnc2scc(-c3ccccc3)c2c1=O`, the max response, negative = inhibition was -4%.

Consider `C[C@H]1CN([C@@H](C)CO)C(=O)CCCn2nncc2CO[C@@H]1CN(C)S(=O)(=O)c1cccc(C#N)c1`, for which the max response, negative = inhibition was -7.11%. In the case of `Cc1sc(NC(=O)C2C3CCC(O3)C2C(=O)O)c(C(=O)OC(C)C)c1-c1ccc(Cl)cc1` (stereo not drawn), the Potency is 7.52 µM (active). On to `Cn1c(=O)c(C(=O)Nc2ncccn2)c(O)c2ccccc21`, for which the Potency was 8.44 µM (active).

Regarding `C=CCNC(=S)N1CCc2[nH]c3ccccc3c2C1`, the max response, negative = inhibition was -8.32%.

Consider `CCCc1[nH]nc2c1C(c1ccc(Br)s1)C(C#N)=C(N)O2` (stereo not drawn), for which the Potency is 23.8 µM (active). As for `O=S1(=O)CCN(Cc2ccccc2)CC1`, the max response, negative = inhibition was -2.26%.

Take `CCOc1ccccc1NC(=O)CCS(=O)(=O)c1cccc2nsnc12`: the max response, negative = inhibition was 7.52%.

For the molecule `CC1CCN(S(=O)(=O)c2ccc(S(=O)(=O)NCc3cccnc3)cc2)CC1`, the max response, negative = inhibition is -9.09%.

Regarding `CCOC(=O)Cc1csc(NC(=O)CSc2nc(C)cc(=O)[nH]2)n1`, the Potency is 11.9 µM (active). Take `C[C@H]1CN([C@@H](C)CO)C(=O)CCCn2cc(nn2)CO[C@@H]1CN(C)S(=O)(=O)c1cccs1`: the max response, negative = inhibition is -15.8%.

For `O=C(Oc1cccc(C(=S)N2CCOCC2)c1)c1cccc(Cl)c1`, the max response, negative = inhibition was -12.2%. For `CCCCN1C(=O)C(CC(=O)NCc2cccs2)CC(C(=O)N2CCCCCC2)=C1C` (stereo not drawn), the max response, negative = inhibition is -3.48%. Regarding `CCCCCn1nnnc1C1c2ccccc2C(=O)N1Cc1ccco1` (stereo not drawn), the max response, negative = inhibition was -6.84%. Consider `CCN(C(=O)Nc1cccc2ccccc12)c1ccccc1`, for which the max response, negative = inhibition was -4%. `O=C1CSC(=S)N1c1ccc(Cl)c(Cl)c1`: the Potency is 26.7 µM (active).

Consider `CCN(C(=O)CSc1cccc[n+]1[O-])c1ccccc1`, for which the max response, negative = inhibition was 4.89%. On to `COc1ccc(OC)c(C(=O)NC2CCCc3c2cnn3-c2cc(C)cc(C)c2)c1` (stereo not drawn), for which the max response, negative = inhibition was -4.63%. `CCOc1ccc(-n2c(SCC(N)=O)nnc2-c2ccco2)cc1`: the Potency was 15 µM (active).

On to `Cc1nc(SCC(=O)N2CC(=O)Nc3ccccc32)c2c(C)c(C)sc2n1`, for which the max response, negative = inhibition was -1.22%. Turning to `COc1ccc(NC(=O)C2C3CCC(O3)C2C(=O)O)cc1OC` (stereo not drawn), the max response, negative = inhibition was 4.35%. On the same count and under the same terms, the same measure for `CN(C)C(CNC(=O)c1cc(Br)c(Br)s1)c1ccco1` (stereo not drawn): -5.95%; for `O=C(NCc1ccc(F)cc1)c1cc(C2CCCCN2C(=O)c2ccccn2)on1` (stereo not drawn): -4.01%. Regarding `Cc1cccc(C)c1NC(=O)C(c1ccc(C(F)(F)F)cc1)n1c(=O)c(-c2ccco2)nc2ccccc21` (stereo not drawn), the max response, negative = inhibition was -16.2%.
